Measurements published in PubChem BioAssay (NCATS).
Results filed as inconclusive are left out. Where a call stands in place of a potency, no number is given. The source made the active and inactive calls. Unless noted, calls follow the shape of the dose curve; as a rule, active = well fitted curve in the direction sought with a large enough effect; inconclusive = small, poorly fitted or top-dose-only effect, or another doubt; inactive = no such curve, though single readings can be large; an effect the other way counts as inactive or inconclusive.

target: Alpha-galactosidase (Coffea arabica) (UniProt Q42656); assay: Counterscreen for Glucocerebrosidase Inhibitors: qHTS Assay for Coffee Bean alpha-Galactosidase at pH 5.9 (AID 998); conditions: coffee bean alpha-galactosidase enzyme assay; series mostly up to 76.9 µM
Sequence (Q42656 whole entry, looked up): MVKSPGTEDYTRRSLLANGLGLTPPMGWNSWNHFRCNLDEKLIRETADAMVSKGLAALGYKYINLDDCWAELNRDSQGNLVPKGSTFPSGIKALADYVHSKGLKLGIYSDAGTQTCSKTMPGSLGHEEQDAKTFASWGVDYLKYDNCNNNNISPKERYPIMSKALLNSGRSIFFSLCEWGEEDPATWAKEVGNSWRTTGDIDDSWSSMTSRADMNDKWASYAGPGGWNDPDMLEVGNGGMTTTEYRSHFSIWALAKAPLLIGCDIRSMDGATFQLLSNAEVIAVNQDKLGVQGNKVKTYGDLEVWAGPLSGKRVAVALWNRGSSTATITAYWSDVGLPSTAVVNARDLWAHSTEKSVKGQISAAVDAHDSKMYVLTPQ
Outline: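 Enzyme 2 nM + cpd (0.7 nM–77 uM titration) + 4-MU-alpha-Gal 80 uM, pH 5.9 citrate/Tween-20, RT 20 min, NaOH/glycine stop pH 10, fluor 365/440. Normalized to no-enzyme and full-activity controls; Hill-fit AC50.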

Row | SMILES | outcome
1 | CCCn1c(=O)c2c(ncn2C)n(CCC)c1=O | inactive
2 | CCN(CC)CCOC(=O)c1cc(Cl)c(N)cc1OC | inactive
3 | O=c1[nH]c2ccccc2c2ccccc12 | inactive
4 | COc1ccccc1N1CCN(CCCCN2C(=O)c3ccccc3C2=O)CC1 | inactive
5 | N=C(N)SCCc1cnc[nH]1 | inactive
6 | CCn1c(=O)[nH]c2cc(Cl)c(Cl)cc21 | inactive
7 | O=C(Nc1cccc(C(=O)Nc2ccc(S(=O)(=O)O)c3cc(S(=O)(=O)O)cc(S(=O)(=O)O)c23)c1)Nc1cccc(C(=O)Nc2ccc(S(=O)(=O)O)c3cc(S(=O)(=O)O)cc(S(=O)(=O)O)c23)c1 | inactive
8 | COc1ccc(-c2ccc(N)[n+](CCCC(=O)O)n2)cc1 | inactive
9 | O=C(OCCN1CCOCC1)C1(c2ccccc2)CCCCC1 | inactive
10 | C[C@@H](NC(=O)/C(C#N)=C/c1ccc(O)c(O)c1)c1ccccc1 | inactive
11 | NS(=O)(=O)c1cccc2c1c([N+](=O)[O-])cc1nc(O)c(O)nc12 | inactive
12 | Cc1ccc([N+](=O)[O-])cc1S(=O)(=O)N(C)C | inactive
13 | C#CCn1c(=O)c2c(ncn2C)n(C)c1=O | inactive
14 | O=C(O)c1ccccc1Nc1ccccc1 | inactive
15 | O=c1onc2cnc3ccccc3n12 | inactive
16 | COc1ccc2c(c1)c(CC(=O)O)c(C)n2Cc1ccc(Cl)cc1 | inactive
17 | O=C(c1cc(O)c(O)c([N+](=O)[O-])c1)c1ccccc1F | inactive
18 | C[C@@H]1C(=O)NC2=Nc3cccc(Cl)c3CN21 | inactive

test system: not listed separately; assay: Validation screen for inhibitors of Lassa infection (AID 463096; calls by dose curve); conditions: Lassa virus infection, cell-based; series mostly up to 46.1 µM

Row | SMILES | Potency
19 | O=C(O)c1cc([N+](=O)[O-])ccc1NCCCc1ccccc1 | inactive
20 | CC(N)=O | inactive
21 | NC(N)=NC(N)=Nc1cccc(Cl)c1 | inactive
22 | Cc1cccc(C(=O)NCN2CCN(c3ccccc3C#N)CC2)c1 | inactive
23 | O=C(O)[C@@H]1C[C@@H](C(=O)O)N1 | inactive
24 | O=C(O)c1ccccc1Nc1cccc(OCc2ccc3ccccc3n2)c1 | inactive
25 | COc1cc2c(CCNC(C)=O)c[nH]c2cc1O | inactive
26 | O=[N+]([O-])c1cccc2cn[nH]c12 | inactive
27 | CC(C)(C=O)Cc1cc(C(C)(C)C)c(O)c(C(C)(C)C)c1 | inactive
28 | Cc1nc(N=Nc2ccc(S(=O)(=O)O)cc2S(=O)(=O)O)c(COP(=O)(O)O)c(C=O)c1O | inactive
29 | O=C1CCC(c2ccc(-n3ccnc3)cc2)=NN1 | inactive
30 | COc1ccc(C(=O)NCc2cccnc2)cc1C(=O)NCc1cccnc1 | inactive
31 | COc1cc(CC(=O)O)ccc1O | inactive
32 | CCCn1c(=O)c2[nH]c(C3CCCC3)nc2n(CCC)c1=O | inactive
33 | O=[N+]([O-])c1cccc2c(Br)[nH]nc12 | inactive
34 | Cc1ccc2c(c1)C(N1CCN(C)CC1)=Nc1cccnc1N2 | inactive
35 | O=c1[nH]c(=O)c2nc3ccccc3nc2[nH]1 | inactive
36 | CCCn1c(=O)c2[nH]c(-c3ccc(S(=O)(=O)O)cc3)nc2n(CCC)c1=O | inactive
37 | COc1ccccc1N1CCN(CCN2C(=O)CC3(CCCC3)CC2=O)CC1 | inactive
38 | CN[C@H](CC(=O)O)C(=O)O | inactive

Row | SMILES | Potency
39 | CN(C)C(N)=NCCC[C@H](N)C(=O)O | inactive
40 | c1ccc2c(c1)CC(N1CCN(c3cccc4c3OCCO4)CC1)C2 | inactive
41 | CCCn1c(=O)c2c(ncn2C)n(CCC)c1=O | inactive
42 | CCN(CC)CCOC(=O)c1cc(Cl)c(N)cc1OC | inactive
43 | O=c1[nH]c2ccccc2c2ccccc12 | inactive
44 | COc1ccccc1N1CCN(CCCCN2C(=O)c3ccccc3C2=O)CC1 | inactive
45 | N=C(N)SCCc1cnc[nH]1 | inactive
46 | CCn1c(=O)[nH]c2cc(Cl)c(Cl)cc21 | inactive
47 | O=C(Nc1cccc(C(=O)Nc2ccc(S(=O)(=O)O)c3cc(S(=O)(=O)O)cc(S(=O)(=O)O)c23)c1)Nc1cccc(C(=O)Nc2ccc(S(=O)(=O)O)c3cc(S(=O)(=O)O)cc(S(=O)(=O)O)c23)c1 | inactive
48 | COc1ccc(-c2ccc(N)[n+](CCCC(=O)O)n2)cc1 | inactive
49 | O=C(OCCN1CCOCC1)C1(c2ccccc2)CCCCC1 | inactive
50 | C[C@@H](NC(=O)/C(C#N)=C/c1ccc(O)c(O)c1)c1ccccc1 | inactive
51 | NS(=O)(=O)c1cccc2c1c([N+](=O)[O-])cc1nc(O)c(O)nc12 | inactive
52 | Cc1ccc([N+](=O)[O-])cc1S(=O)(=O)N(C)C | inactive
53 | C#CCn1c(=O)c2c(ncn2C)n(C)c1=O | inactive
54 | O=C(O)c1ccccc1Nc1ccccc1 | inactive
55 | O=c1onc2cnc3ccccc3n12 | inactive
56 | COc1ccc2c(c1)c(CC(=O)O)c(C)n2Cc1ccc(Cl)cc1 | inactive
57 | O=C(c1cc(O)c(O)c([N+](=O)[O-])c1)c1ccccc1F | inactive
58 | C[C@@H]1C(=O)NC2=Nc3cccc(Cl)c3CN21 | inactive

test system: not listed separately; assay: Inducers of the Endoplasmic Reticulum Stress Response (ERSR) in human glioma: Validation (AID 504836); conditions: human glioma cells, ER stress response reporter; series mostly up to 38.3 µM
Outline: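 Stably transfected U87-MG glioma cells carrying a GRP78-based luciferase sensor; 16 h compound incubation. Luminescence end-point read 10 min after Bright-Glo addition at room temperature.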

Row | SMILES | outcome
59 | O=C(O)c1cc([N+](=O)[O-])ccc1NCCCc1ccccc1 | inactive
60 | CC(N)=O | inactive
61 | NC(N)=NC(N)=Nc1cccc(Cl)c1 | inactive
62 | Cc1cccc(C(=O)NCN2CCN(c3ccccc3C#N)CC2)c1 | inactive
63 | O=C(O)[C@@H]1C[C@@H](C(=O)O)N1 | inactive
64 | O=C(O)c1ccccc1Nc1cccc(OCc2ccc3ccccc3n2)c1 | inactive
65 | COc1cc2c(CCNC(C)=O)c[nH]c2cc1O | inactive
66 | O=[N+]([O-])c1cccc2cn[nH]c12 | inactive
67 | CC(C)(C=O)Cc1cc(C(C)(C)C)c(O)c(C(C)(C)C)c1 | inactive
68 | Cc1nc(N=Nc2ccc(S(=O)(=O)O)cc2S(=O)(=O)O)c(COP(=O)(O)O)c(C=O)c1O | inactive
69 | O=C1CCC(c2ccc(-n3ccnc3)cc2)=NN1 | inactive
70 | COc1ccc(C(=O)NCc2cccnc2)cc1C(=O)NCc1cccnc1 | inactive
71 | COc1cc(CC(=O)O)ccc1O | inactive
72 | CCCn1c(=O)c2[nH]c(C3CCCC3)nc2n(CCC)c1=O | inactive
73 | O=[N+]([O-])c1cccc2c(Br)[nH]nc12 | inactive
74 | Cc1ccc2c(c1)C(N1CCN(C)CC1)=Nc1cccnc1N2 | inactive
75 | O=c1[nH]c(=O)c2nc3ccccc3nc2[nH]1 | inactive
76 | CCCn1c(=O)c2[nH]c(-c3ccc(S(=O)(=O)O)cc3)nc2n(CCC)c1=O | inactive
77 | COc1ccccc1N1CCN(CCN2C(=O)CC3(CCCC3)CC2=O)CC1 | inactive
78 | CN[C@H](CC(=O)O)C(=O)O | inactive

Row | SMILES | outcome
79 | CN(C)C(N)=NCCC[C@H](N)C(=O)O | inactive
80 | c1ccc2c(c1)CC(N1CCN(c3cccc4c3OCCO4)CC1)C2 | inactive
81 | CCCn1c(=O)c2c(ncn2C)n(CCC)c1=O | inactive
82 | CCN(CC)CCOC(=O)c1cc(Cl)c(N)cc1OC | inactive
83 | O=c1[nH]c2ccccc2c2ccccc12 | inactive
84 | COc1ccccc1N1CCN(CCCCN2C(=O)c3ccccc3C2=O)CC1 | inactive
85 | N=C(N)SCCc1cnc[nH]1 | inactive
86 | CCn1c(=O)[nH]c2cc(Cl)c(Cl)cc21 | inactive
87 | O=C(Nc1cccc(C(=O)Nc2ccc(S(=O)(=O)O)c3cc(S(=O)(=O)O)cc(S(=O)(=O)O)c23)c1)Nc1cccc(C(=O)Nc2ccc(S(=O)(=O)O)c3cc(S(=O)(=O)O)cc(S(=O)(=O)O)c23)c1 | inactive
88 | COc1ccc(-c2ccc(N)[n+](CCCC(=O)O)n2)cc1 | inactive
89 | O=C(OCCN1CCOCC1)C1(c2ccccc2)CCCCC1 | inactive
90 | C[C@@H](NC(=O)/C(C#N)=C/c1ccc(O)c(O)c1)c1ccccc1 | inactive
91 | NS(=O)(=O)c1cccc2c1c([N+](=O)[O-])cc1nc(O)c(O)nc12 | inactive
92 | Cc1ccc([N+](=O)[O-])cc1S(=O)(=O)N(C)C | inactive
93 | C#CCn1c(=O)c2c(ncn2C)n(C)c1=O | inactive
94 | O=C(O)c1ccccc1Nc1ccccc1 | inactive
95 | O=c1onc2cnc3ccccc3n12 | inactive
96 | COc1ccc2c(c1)c(CC(=O)O)c(C)n2Cc1ccc(Cl)cc1 | inactive
97 | O=C(c1cc(O)c(O)c([N+](=O)[O-])c1)c1ccccc1F | inactive
98 | C[C@@H]1C(=O)NC2=Nc3cccc(Cl)c3CN21 | inactive
